High-throughput results (PubChem)
Many of the other results were omitted from the sample, so hits are more common in it than they were.
Tgondii IFNg: blocks Toxoplasma gondii growth in the presence of IFN-gamma. Toxoplasma gondii growth in IFN-gamma-treated host cells; hits give low values. activity change, negative = inhibition, % (test concentration not listed). 69,000 tested, 3.8% active. AID 1259416; in the data active = activity change below about -70%, passing the limit was not always enough;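 also: host cells are HeLa cells infected with Toxoplasma gondii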
* hit, by the source's call; i = inactive; ! = a repeat was not active.

SMILES	Tgondii IFNg
CCOc1ccc(S(=O)(=O)N2CCc3nc(-c4ccccc4)sc3C2)cc1	15
Cc1cc2oc(C(=O)N3CCC(O)(c4ccccc4C)CC3)cc(=O)c2cc1C	24
CC1(C)Oc2ccc3ccc(=O)oc3c2C(N2CCCCC2)C1O (stereo unspecified)	-8
CC(C)CN1C(=O)CCc2cc(NC(=O)CCc3ccccc3)ccc21	-98*
CC(C)NC(=O)[C@H]1C[C@@H]2CN(C(=O)NCCc3ccccc3)C[C@H]1O2	-21
COc1cccc(S(=O)(=O)N2C[C@@H]3N[C@H](C2)C3c2ccc(-c3ccccc3F)cc2)c1 (stereo partly specified)	-31
O=C(Nc1ccc(Cl)c(Cl)c1Cl)NC1CCSC1 (stereo unspecified)	-75*
Cc1ccc2c(C)c(C(=O)N3CCCC4(CC3)CNC(=O)O4)oc2c1 (stereo unspecified)	0
CCC(CC)C(=O)N1CCCc2c(cnn2-c2ccc(OC)cc2)C1	-97*
C[C@@H]1CN([C@@H](C)CO)S(=O)(=O)c2ccc(C#Cc3ccccc3F)cc2O[C@@H]1CN(C)C(=O)Cc1cccnc1	-8
C=CCC(Nc1ccc(OC)cc1)c1ccco1 (stereo unspecified)	39
C[C@]12CCC3c4ccc(OS(=O)(=O)O)cc4CCC3C1CCC2=O (stereo partly specified)	17
Cc1nc2ccc(NC(=O)c3cccc4c3C(=O)N(CC3CCCO3)C4)cc2s1 (stereo unspecified)	-44
C[C@@H]1CN([C@@H](C)CO)C(=O)c2c(c3ccccc3n2C)-c2ccccc2CO[C@H]1CN(C)Cc1cccc(C(F)(F)F)c1	-66
CN(Cc1ccccn1)C(=O)C1=NOC2(CCN(S(=O)(=O)c3cccc(F)c3)C2)C1 (stereo unspecified)	-81*
COc1ccc(C(C)C)cc1S(=O)(=O)N1CCc2nc(-c3cnccn3)[nH]c(=O)c2C1	-7
COc1ccccc1N1CCN(C(=O)Nc2n[nH]c(Cc3ccccc3)n2)CC1	-11
CC(C)CC(=O)N1CCC2(CC1)CCn1c(-c3ccc(C(N)=O)cc3)cnc12	2
CCOC(=O)c1csc(CCNc2nc(C)nc3c2cnn3C)n1	-46
O=C(NCCCn1ccnc1)Nc1c[nH]c2cc(Cl)ccc2c1=O	306
CC(C)CCNC(=O)Cn1ncc2c(N3CCN(c4ccccn4)CC3)ncnc21	27
CCOC(=O)C1=C(N)Oc2ccc(Br)cc2[C@H]1[C@H](C#N)C(=O)OCC	-75*
Cc1cccc(-c2nc(Cn3nnc(C(=O)NCc4ccc(Br)cc4)c3C)c(C)o2)c1	-32
COc1ccc(-c2cnc3c(-c4cccc5ncccc45)cnn3c2)cc1	-23
O=C(Nc1ccncc1)c1cc([N+](=O)[O-])ccc1Cl	-82*
SMILES	Tgondii IFNg
Cc1ccc(S(=O)(=O)N2CCc3nc(N4CCCC4)nc(C)c3CC2)cc1F	-14
COCCN1Cc2cccc(C(=O)N3CCC(c4cc(=O)[nH]c(N(C)C)n4)C3)c2C1=O (stereo unspecified)	95
Cc1cccnc1C(=O)N(Cc1ccccc1Cl)C(C)C	-2
C=C1/C(=C\C=C2/CCC[C@]3(C)[C@@H]([C@H](C)/C=C/C=C/C(O)(CC)CC)CC[C@@H]23)C[C@@H](O)C[C@@H]1O	11
CC1(C(=O)NCc2ccc(F)cc2F)CCN(C(=O)CCc2ccccc2)CC1	-18
Fc1ccc(C(F)(F)F)cc1CN1CCCC1c1ccccn1 (stereo unspecified)	15
O=C(COC(=O)c1ccccc1Sc1ccccc1)c1ccc(Br)cc1	31
Cc1ccccc1S(=O)(=O)N1CCC2(CC1)Nc1ccc(C)c(C)c1-n1cccc12	-1
O=C(Cn1c(=O)cc(C(=O)N2CCCC2)c2ccccc21)Nc1ccccc1Cl	-55
COc1ccccc1C(=O)NCCc1sc(-c2cccc(F)c2)nc1C	52
S=c1[nH]nc(-c2ccncc2)n1-c1cccc(Cl)c1	15
COc1ccc(-c2ccc3[nH]nc(N)c3c2)cn1	-73*
COc1ccc(C(=O)NCCc2csc(-c3cccc(F)c3)n2)cc1	7
C=CCN1C(=O)CCC12CCC(NCc1cnn(C)c1)CC2 (stereo unspecified)	2
CC(C)c1nnc(NC(=O)CSCC(=O)Nc2cccc3ccccc23)s1	34
CC(C)N(C)C(=O)C1=NOC2(CCN(C(=O)c3ccccn3)C2)C1 (stereo unspecified)	0
CC(C)(C)CC(C)(C)c1ccc(OCCOCC[N+](C)(C)Cc2ccccc2)cc1	-78*!
Cc1ccc(S(=O)(=O)N(C)c2cncc(C(=O)N3CCCCC3)c2)cc1	38
Cn1ncc2c1C(COCC1CC1)CN(C(=O)CS(C)(=O)=O)C2 (stereo unspecified)	58
Cc1cccc(COc2cccnc2N)c1	42
CCOCC1CC2(COCCN2C(=O)c2ccoc2C)CO1 (stereo unspecified)	-8
O=C(NC1CCc2[nH]ncc2C1)c1cccc(CC2CCNCC2)c1 (stereo unspecified)	3
COCC(=O)N1CCc2c([nH]c3ccccc23)C1c1ccc(F)cc1 (stereo unspecified)	410
COc1ccc(-c2nc3sc4c(c3c(=O)[nH]2)CCCC4)cc1	-87*
CC1CCN(S(=O)(=O)c2ccc3c(ccc(=O)n3CC(=O)Nc3cccc(F)c3)c2)CC1	-81*
SMILES	Tgondii IFNg
CCCCCCCCCCCCCCCCn1cc[n+](Cc2ccccc2)c1C	-79*
CCn1c(CN2CCC(C(=O)c3cccnc3)CC2)cnc1SC	16
Cc1ccc(S(=O)(=O)NCc2ccccc2)cc1	14
Cc1ccc(NC(=O)CC(=O)NCc2ccc(CN3CCCC3)cc2)cc1	-21
COc1ccc(C(=O)Nc2nnc(C(c3ccccc3)c3ccccc3)s2)cn1	0
Cc1cnc(NCc2ccccc2CN2CCCC2=O)nc1N(C)C	-1
O=c1oc2ccccc2c2c1C(c1ccc3c(c1)OCO3)Nc1ccc3ccccc3c1-2 (stereo unspecified)	57
C[C@H](CO)N1C[C@H](C)[C@H](CN(C)C(=O)Nc2cccc(F)c2)Oc2cc(C#CC3(O)CCCC3)ccc2S1(=O)=O	-7
COc1ccc(-c2cc(N)nc3[nH]ccc23)cc1C	-78*
CCCS(=O)(=O)N1C[C@H]2C[C@H](C(=O)Nc3cccnc3)[C@@H](C1)O2	7
Nc1c(NCc2ccccc2)c(=O)c1=O	28
Cc1ccc(C(NC(=O)C(C)Oc2ccc(-n3cnnn3)cc2)c2cccnc2)cc1 (stereo unspecified)	-10
CCN1c2cc(C)ccc2-n2cccc2C12CCN(C(=O)Nc1ccccc1Cl)CC2	-110*
O=C(Nc1ccccc1OCCCc1ccccc1)c1ccccn1	5
CC(=O)N(CCc1ccc(S(N)(=O)=O)cc1)C1CC(=O)N(c2ccccc2)C1=O (stereo unspecified)	3
CC(C)=CCc1c2c(c3occ(-c4ccc(O)c(O)c4)c(=O)c3c1O)C=CC(C)(C)O2	-25
COc1ccc(S(=O)(=O)N2CC3(CN(C(=O)CN(C)C)[C@@H](CO)c4c3c3ccc(OC)cc3n4C)C2)cc1	-28
CCC(c1ccc(F)cc1)n1cc(C(=O)Nc2ccc3c(c2)N(C)C(=O)CO3)nn1 (stereo unspecified)	-50
CCOc1cccc(C2c3[nH]c4ccccc4c3CCN2C(=O)CCc2ccccc2)c1 (stereo unspecified)	i
O=C(c1ccoc1)N1CC[C@@H]2[C@@H]1CCN2S(=O)(=O)C1CC1	1
Cc1ccc(-c2nc(C(=O)N3CCCCCC3)c3n2CCCCC3)cc1	-80*
Cc1cccc(NC2COC3(CCN(S(=O)(=O)c4cn(C)cn4)C3)C2)c1 (stereo unspecified)	6
